Records with an inconclusive call do not appear. Values without a mark were called inactive. Activity calls are given as the source filed them. Calls follow the shape of the full dose curve.
Each compound was assayed against Vitamin D3 receptor (Homo sapiens) (UniProt P11473) (assay: qHTS assay for small molecule agonists of vitamin D receptor signaling (AID 588543)). Conditions: HEK293T VDR-UAS-bla, beta-lactamase ratio, 16 h; series mostly up to 76.8 µM; activation: at the top concentration.
Vitamin D3 receptor (Homo sapiens), sequence (P11473 whole entry, looked up): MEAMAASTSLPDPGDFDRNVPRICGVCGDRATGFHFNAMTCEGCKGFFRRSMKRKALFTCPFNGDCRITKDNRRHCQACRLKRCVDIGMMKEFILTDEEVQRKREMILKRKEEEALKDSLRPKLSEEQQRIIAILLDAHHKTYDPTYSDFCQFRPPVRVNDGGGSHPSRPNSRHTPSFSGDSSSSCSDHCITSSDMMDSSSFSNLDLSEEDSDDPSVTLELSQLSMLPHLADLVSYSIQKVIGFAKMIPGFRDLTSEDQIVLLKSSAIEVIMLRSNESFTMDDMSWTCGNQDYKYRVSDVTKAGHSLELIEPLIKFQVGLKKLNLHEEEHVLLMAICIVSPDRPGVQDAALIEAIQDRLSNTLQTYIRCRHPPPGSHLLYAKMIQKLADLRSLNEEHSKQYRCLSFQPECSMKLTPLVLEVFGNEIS
From the text: NIH Chemical Genomics Center [NCGC]
U.S. Environmental Protection Agency [EPA]
National Institutes of Environmental Health Sciences [NIEHS]
National Toxicology Program [NTP]
The Vitamin D receptor (VDR) is a member of nuclear hormone receptor superfamily and it plays a critical role in calcium homeostasis and bone metabolism. It plays a role in inducing cell differentiation, inhibiting cell growth and in thrombogenicity. So, VDR that mediates these effects represents a pharmacological target in prevention and treatment of hyperproliferative malignancies, such as cancer and psoriasis, cardiovascular, immunological, inflammatory and renal diseases etc.
NCGC Assay Protocol Summary
Using a beta-lactamase reporter-gene under control of Vitamin D receptor (VDR) response element, a cell-based assay [GeneBLAzer (VDR -UAS-bla assay developed by Invitrogen] was used to measure VDR ligands signaling. GeneBLAzer VDR -UAS-bla HEK293T cells were used with assay medium containing 2% charcoal-stripped FBS. The assay was performed in clear bottom black Greiner 1536-well plates. 1-alpha,25-Dihydroxy vitaminD3 was used as a positive control in the screen. Library compounds were measured for their ability to stimulate the reporter gene activity. Compounds were screened in a titration series in 1536-well format. The fluorescence intensity (405 nm excitation, 460/530 nm emission) was measured using an EnVision plate reader. Data was normalized relative to 1-alpha,25-Dihydroxy vitaminD3 control (50 nM, 100%) and DMSO only wells (basal, 0%). Concentration-response titration points for each compound were fitted to the Hill equation yielding concentrations of half-maximal stimulation (EC50) and maximal response (efficacy) values.
qHTS protocol for VDR beta-lactamase assay in agonist mode
[Step] [Parameter] [Value] [Description]
1. Reagent; 6 uL; 2000 cells/well
2. Incubation; 37 C for 5 hrs
4. Controls (1-alpha,25-Dihydroxy vitaminD3); 23 nL,
- Final concentrations of 50 nM and 15 nM in two columns
5. Incubation; 37 C for 16 hrs
6. Detection reagent; 1 uL of CCF4-dye
7. Incubation; RT for 2 hrs
8. Detection; Fluorescence; Envision plate reader
For `ClC1=C(Cl)[C@]2(Cl)[C@@H]3[C@@H]4C[C@@H]([C@H]5O[C@@H]45)[C@@H]3[C@@]1(Cl)C2(Cl)Cl`, the “activation” value was -4.39%. In the case of `O=[N+]([O-])c1c(Cl)c(Cl)cc(Cl)c1Cl`, the “activation” value is reported as -3%. With `CCOCCOC(C)=O` the “activation” value was 2.76%. For `CO/C=C(/C(=O)OC)c1ccccc1Oc1cc(Oc2ccccc2C#N)ncn1`, the “activation” value was -12.9%. For `O=S(=O)(c1ccc(Cl)cc1)c1ccc(Cl)cc1`, the outcome was “inactive”. `Nc1ccc(N=Nc2ccccc2)cc1` was tested, and the “activation” value was -0.54%. `COc1nn(CSP(=S)(OC)OC)c(=O)s1` was tested, and the “activation” value was -2.87%. In the case of `CCCCC(CC)COC(=O)c1ccccc1C(=O)OCC(CC)CCCC` (stereo not drawn), the “activation” value is reported as -0.292%. For `Nc1ccc(Cl)cc1N`, the outcome was “inactive”. In the case of `Nc1ccc(Sc2ccc(N)cc2)cc1`, the outcome is reported as “inactive”. For `O=[N+]([O-])c1cc([N+](=O)[O-])c2ccccc2c1`, the “activation” value was 0.837%. In the case of `CCO/N=C(\CC)C1=C(O)CC(c2c(C)cc(C)cc2C)CC1=O` (stereo not drawn), the “activation” value is reported as -2.59%. With `O=S(=O)(O)C(F)(F)C(F)(F)C(F)(F)C(F)(F)F` the outcome was “inactive”. For `C=CC(=O)NCNC(=O)C=C`, the outcome was “inactive”. With `Clc1cnc(Oc2ccc(Oc3ncc(Cl)cc3Cl)cc2)c(Cl)c1` the “activation” value was -6.99%. In the case of `O=C(O)COc1ccccc1`, the “activation” value is reported as -2.17%. With `Nc1ccc([N+](=O)[O-])cc1` the “activation” value was -1.26%. `C1CCC(NC2CCCCC2)CC1` was tested, and the outcome was “inactive”. With `O=[N+]([O-])c1c2ccccc2cc2ccccc12` the “activation” value was -2.51%. With `c1cc2ccc3cccc4ccc(c1)c2c34` the outcome was “inactive”. With `CS(=O)(=O)c1ccc(C(=O)C2C(=O)CCCC2=O)c([N+](=O)[O-])c1` the “activation” value was -4.03%. In the case of `CCOP(=O)(NC(C)C)Oc1ccc(SC)c(C)c1` (stereo not drawn), the outcome is reported as “inactive”. For `CN(C)NC(=O)CCC(=O)O`, the outcome was “inactive”. With `CC(C)Oc1cccc(NC(=O)c2ccccc2C(F)(F)F)c1` the “activation” value was -1.85%. `C=CCC1=C(C)C(OC(=O)C2C(C=C(C)C)C2(C)C)CC1=O` (stereo not drawn) was tested, and the outcome was “inactive”. With `COCCOCCO` the outcome was “inactive”. `CCCCCCCCCCCCCCCC[N+](C)(C)C` was tested, and the outcome was “inactive”. `O=C(O)CCCOc1ccc(Cl)cc1Cl` was tested, and the “activation” value was -5%. `CCCN(CCC)c1c([N+](=O)[O-])cc(S(N)(=O)=O)cc1[N+](=O)[O-]` was tested, and the “activation” value was 3.67%. In the case of `OCCCBr`, the “activation” value is reported as 0.852%. In the case of `CC(C)(C)C(O)C(Oc1ccc(Cl)cc1)n1cncn1` (stereo not drawn), the “activation” value is reported as -0.68%. In the case of `CC(C)(O)C(=O)Nc1ccc([N+](=O)[O-])c(C(F)(F)F)c1`, the “activation” value is reported as -6.32%. `O=S(=O)(O)C(F)(F)C(F)(F)C(F)(F)C(F)(F)C(F)(F)C(F)(F)C(F)(F)C(F)(F)F` was tested, and the outcome was “inactive”. With `Nc1c(Cl)c(Cl)c(Cl)c(Cl)c1Cl` the “activation” value was 2.77%. With `O=C(Nc1ccccc1-c1ccc(Cl)cc1)c1cccnc1Cl` the “activation” value was -5.1%. For `COc1ccc(C(c2ccc(OC)cc2)C(Cl)(Cl)Cl)cc1`, the outcome was “inactive”. In the case of `Cc1cc(O)ccc1Cl`, the “activation” value is reported as 2.6%. For `CCCCCCCCc1ccc(O)cc1`, the outcome was “inactive”.
